# Reference: publication PMC7862700, “An all-to-all approach to the identification of sequence-specific readers for epigenetic DNA modifications on cytosine”
# How the values were obtained:
# Assay in all cases: DAPPL (digital affinity profiling via proximity ligation, sequencing); 10 mM Tris-HCl pH 7.5, 50 mM NaCl, 1 mM DTT, 4% glycerol, room temperature, 30 min; GST-TFs on glutathione beads, 16-mer random dsDNA library, 0.1% formaldehyde crosslink after washing; high values mean tight binding
# Conditions in all cases: protein: recombinant; tags: N-terminal GST; dsDNA, one strand shown
# FLI1 = biological target: T1, FLI1 (Homo sapiens, UniProt Q01543 1-452)
# T1 sequence: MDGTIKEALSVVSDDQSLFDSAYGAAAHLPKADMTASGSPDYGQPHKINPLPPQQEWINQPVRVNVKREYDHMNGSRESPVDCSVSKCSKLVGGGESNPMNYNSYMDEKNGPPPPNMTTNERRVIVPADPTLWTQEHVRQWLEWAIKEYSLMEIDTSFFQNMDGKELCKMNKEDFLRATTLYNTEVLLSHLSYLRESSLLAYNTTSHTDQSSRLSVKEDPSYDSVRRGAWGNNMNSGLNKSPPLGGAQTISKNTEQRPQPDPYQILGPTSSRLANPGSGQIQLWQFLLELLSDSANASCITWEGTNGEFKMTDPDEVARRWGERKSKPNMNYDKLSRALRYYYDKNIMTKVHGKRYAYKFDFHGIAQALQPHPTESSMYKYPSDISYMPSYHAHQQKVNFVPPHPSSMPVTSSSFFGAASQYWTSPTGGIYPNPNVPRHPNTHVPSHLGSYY
# In short: (§1)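 Yeast served to express human transcription factors as GST fusions, which were then captured on glutathione beads and labelled with DNA barcodes. Pooled with a tag-only sample, they were incubated with 200 nmole of a 16-mer random double-stranded DNA library for 30 min at room temperature in Tris/NaCl/DTT/glycerol buffer, washed, crosslinked with 0.1% formaldehyde, ligated by proximity, amplified by PCR and sequenced. Dividing each hexamer's read frequency for a factor by its frequency for the tag-only sample gives the binding signal.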
# ELF1 = ELF1 (Homo sapiens, UniProt P32519 1-619)
# ELF1, sequence (P32519 whole entry): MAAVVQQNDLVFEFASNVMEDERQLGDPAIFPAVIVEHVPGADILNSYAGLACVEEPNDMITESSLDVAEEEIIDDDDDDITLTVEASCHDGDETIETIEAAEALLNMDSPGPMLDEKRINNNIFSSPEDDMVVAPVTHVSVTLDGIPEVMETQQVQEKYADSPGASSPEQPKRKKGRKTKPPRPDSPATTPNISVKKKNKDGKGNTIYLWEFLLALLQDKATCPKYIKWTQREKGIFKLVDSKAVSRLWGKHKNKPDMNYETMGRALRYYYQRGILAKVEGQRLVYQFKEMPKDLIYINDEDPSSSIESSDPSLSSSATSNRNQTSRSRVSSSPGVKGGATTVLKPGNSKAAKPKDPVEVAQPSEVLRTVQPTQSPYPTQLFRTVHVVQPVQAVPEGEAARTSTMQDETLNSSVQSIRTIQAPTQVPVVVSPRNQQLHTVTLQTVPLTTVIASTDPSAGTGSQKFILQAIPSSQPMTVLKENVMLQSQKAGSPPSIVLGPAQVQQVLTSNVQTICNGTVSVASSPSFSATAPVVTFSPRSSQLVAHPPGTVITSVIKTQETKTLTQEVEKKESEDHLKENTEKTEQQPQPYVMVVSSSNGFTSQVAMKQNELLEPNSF
# In short: as §1
# EHF = biological target: T2, EHF (Homo sapiens, UniProt Q9NZC4 1-300)
# T2 sequence: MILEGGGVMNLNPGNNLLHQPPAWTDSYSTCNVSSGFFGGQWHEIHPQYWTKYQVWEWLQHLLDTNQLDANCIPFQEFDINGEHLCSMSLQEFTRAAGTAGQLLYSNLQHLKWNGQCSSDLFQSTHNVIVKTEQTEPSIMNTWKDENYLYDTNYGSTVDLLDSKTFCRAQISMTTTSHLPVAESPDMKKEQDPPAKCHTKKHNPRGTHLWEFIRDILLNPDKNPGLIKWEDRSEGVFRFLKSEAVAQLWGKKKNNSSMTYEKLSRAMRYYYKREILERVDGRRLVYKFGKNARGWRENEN
# In short: as §1
# ELK3 = biological target: T3, ELK3 (Homo sapiens, UniProt P41970 1-407)
# T3 sequence: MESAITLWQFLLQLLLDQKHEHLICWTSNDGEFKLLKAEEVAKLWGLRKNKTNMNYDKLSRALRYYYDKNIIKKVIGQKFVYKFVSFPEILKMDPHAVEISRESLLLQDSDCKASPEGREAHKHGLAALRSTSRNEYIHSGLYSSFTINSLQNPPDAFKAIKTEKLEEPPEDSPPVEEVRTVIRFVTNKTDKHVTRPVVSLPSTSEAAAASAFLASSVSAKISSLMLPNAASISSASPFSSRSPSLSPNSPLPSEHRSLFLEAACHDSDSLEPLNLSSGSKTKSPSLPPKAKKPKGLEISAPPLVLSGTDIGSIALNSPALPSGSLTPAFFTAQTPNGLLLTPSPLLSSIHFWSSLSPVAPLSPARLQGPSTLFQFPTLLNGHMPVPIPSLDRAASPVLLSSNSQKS
# In short: as §1
# SPIC = biological target: T4, SPIC (Homo sapiens, UniProt Q8N5J4 1-248)
# T4 sequence: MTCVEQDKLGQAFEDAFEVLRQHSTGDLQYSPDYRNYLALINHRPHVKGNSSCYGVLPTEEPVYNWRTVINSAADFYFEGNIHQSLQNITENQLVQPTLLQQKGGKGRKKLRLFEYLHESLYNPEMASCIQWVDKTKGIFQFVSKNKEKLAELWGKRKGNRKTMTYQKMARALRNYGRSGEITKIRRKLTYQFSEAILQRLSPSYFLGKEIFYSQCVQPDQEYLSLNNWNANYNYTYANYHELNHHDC
# In short: as §1
# ELF4 = ELF4 (Homo sapiens, UniProt Q99607 1-663)
# ELF4, sequence (Q99607 whole entry): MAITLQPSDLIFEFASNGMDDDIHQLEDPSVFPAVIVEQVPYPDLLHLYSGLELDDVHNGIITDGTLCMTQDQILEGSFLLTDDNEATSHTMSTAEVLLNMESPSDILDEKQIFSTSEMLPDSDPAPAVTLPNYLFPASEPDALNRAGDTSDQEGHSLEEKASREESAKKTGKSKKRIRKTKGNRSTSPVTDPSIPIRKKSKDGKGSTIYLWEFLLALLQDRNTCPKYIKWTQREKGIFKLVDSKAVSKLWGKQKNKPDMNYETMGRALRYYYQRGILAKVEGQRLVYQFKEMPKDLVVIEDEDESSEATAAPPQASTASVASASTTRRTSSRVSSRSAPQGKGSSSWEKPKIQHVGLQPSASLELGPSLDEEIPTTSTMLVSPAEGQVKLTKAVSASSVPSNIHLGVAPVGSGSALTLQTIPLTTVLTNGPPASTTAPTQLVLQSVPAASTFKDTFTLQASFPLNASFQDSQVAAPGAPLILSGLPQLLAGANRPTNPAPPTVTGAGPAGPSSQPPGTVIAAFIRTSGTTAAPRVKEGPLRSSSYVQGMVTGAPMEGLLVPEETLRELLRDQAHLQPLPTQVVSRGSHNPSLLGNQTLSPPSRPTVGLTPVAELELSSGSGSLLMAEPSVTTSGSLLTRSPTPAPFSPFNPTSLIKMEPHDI
# In short: as §1
# ETV2 = biological target: T5, ETV2 (Homo sapiens, UniProt O00321 1-342)
# T5 sequence: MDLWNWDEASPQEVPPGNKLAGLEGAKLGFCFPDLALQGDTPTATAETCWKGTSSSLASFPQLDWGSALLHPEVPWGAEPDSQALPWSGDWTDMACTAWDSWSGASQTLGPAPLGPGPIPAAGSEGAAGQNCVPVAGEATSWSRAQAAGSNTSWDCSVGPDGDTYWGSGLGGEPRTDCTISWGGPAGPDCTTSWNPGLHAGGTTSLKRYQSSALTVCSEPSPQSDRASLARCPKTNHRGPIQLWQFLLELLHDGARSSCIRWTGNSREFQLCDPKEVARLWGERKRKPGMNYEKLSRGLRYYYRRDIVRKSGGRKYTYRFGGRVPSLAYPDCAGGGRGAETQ
# In short: as §1
# ELF3 = biological target: T6, ELF3 (Homo sapiens, UniProt P78545 1-371)
# T6 sequence: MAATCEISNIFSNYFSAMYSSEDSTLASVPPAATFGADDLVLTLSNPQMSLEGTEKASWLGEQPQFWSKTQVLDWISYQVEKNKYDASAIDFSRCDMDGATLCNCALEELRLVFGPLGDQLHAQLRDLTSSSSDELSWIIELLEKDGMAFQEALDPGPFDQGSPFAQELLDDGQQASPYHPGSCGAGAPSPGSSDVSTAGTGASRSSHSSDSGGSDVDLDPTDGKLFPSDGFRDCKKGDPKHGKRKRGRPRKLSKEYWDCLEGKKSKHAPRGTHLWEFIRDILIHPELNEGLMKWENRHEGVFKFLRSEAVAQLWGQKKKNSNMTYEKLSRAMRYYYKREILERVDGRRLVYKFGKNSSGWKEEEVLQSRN
# In short: as §1
# ETV1 = ETV1 (Homo sapiens, UniProt P50549 1-477)
# ETV1, sequence (P50549 whole entry): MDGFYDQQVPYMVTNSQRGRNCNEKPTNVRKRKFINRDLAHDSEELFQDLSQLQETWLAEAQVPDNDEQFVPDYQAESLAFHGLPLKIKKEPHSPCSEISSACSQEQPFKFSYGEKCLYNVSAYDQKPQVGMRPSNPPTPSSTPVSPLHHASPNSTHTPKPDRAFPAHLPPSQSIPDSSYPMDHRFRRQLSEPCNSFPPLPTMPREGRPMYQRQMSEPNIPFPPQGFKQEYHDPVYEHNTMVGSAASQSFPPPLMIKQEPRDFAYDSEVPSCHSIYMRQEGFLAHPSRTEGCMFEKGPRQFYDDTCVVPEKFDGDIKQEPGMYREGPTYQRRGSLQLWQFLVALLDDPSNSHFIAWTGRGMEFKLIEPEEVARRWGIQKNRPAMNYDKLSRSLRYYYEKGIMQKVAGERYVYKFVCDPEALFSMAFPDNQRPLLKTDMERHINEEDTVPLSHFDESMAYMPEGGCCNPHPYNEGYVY
# In short: as §1
# ERF = biological target: T7, ERF (Homo sapiens, UniProt P50548 1-548)
# T7 sequence: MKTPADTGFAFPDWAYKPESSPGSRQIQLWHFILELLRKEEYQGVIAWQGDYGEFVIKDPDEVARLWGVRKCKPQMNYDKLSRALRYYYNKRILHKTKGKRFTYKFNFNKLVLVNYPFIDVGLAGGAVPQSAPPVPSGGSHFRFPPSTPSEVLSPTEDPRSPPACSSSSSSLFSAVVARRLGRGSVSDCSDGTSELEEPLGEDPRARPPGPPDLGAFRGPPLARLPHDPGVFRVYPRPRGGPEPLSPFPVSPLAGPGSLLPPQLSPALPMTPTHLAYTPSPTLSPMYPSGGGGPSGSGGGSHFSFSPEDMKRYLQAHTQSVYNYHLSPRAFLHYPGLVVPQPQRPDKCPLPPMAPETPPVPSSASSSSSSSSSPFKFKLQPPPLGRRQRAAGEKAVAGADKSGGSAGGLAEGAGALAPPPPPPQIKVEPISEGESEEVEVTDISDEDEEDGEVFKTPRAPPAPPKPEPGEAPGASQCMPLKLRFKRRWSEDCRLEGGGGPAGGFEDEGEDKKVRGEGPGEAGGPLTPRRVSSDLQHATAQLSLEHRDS
# In short: as §1
# ETV7 = biological target: T8, ETV7 (Homo sapiens, UniProt Q9Y603 1-341)
# T8 sequence: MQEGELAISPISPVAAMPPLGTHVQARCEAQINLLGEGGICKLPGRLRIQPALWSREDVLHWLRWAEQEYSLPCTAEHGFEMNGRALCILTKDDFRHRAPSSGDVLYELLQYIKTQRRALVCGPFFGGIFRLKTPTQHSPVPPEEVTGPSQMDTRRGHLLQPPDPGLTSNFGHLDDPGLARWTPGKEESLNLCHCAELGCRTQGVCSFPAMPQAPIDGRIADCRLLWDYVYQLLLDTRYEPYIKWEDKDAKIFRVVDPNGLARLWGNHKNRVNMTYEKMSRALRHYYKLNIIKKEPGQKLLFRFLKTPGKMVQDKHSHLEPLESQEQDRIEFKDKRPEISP
# In short: as §1
# ETV3 = biological target: T9, ETV3 (Homo sapiens, UniProt P41162-2 1-143)
# T9 sequence: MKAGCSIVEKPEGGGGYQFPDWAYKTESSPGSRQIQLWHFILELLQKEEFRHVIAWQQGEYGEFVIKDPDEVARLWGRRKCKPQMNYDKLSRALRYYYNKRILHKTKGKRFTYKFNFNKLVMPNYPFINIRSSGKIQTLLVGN
# In short: as §1
# ELK4 = biological target: T10, ELK4 (Homo sapiens, UniProt P28324-2 1-405)
# T10 sequence: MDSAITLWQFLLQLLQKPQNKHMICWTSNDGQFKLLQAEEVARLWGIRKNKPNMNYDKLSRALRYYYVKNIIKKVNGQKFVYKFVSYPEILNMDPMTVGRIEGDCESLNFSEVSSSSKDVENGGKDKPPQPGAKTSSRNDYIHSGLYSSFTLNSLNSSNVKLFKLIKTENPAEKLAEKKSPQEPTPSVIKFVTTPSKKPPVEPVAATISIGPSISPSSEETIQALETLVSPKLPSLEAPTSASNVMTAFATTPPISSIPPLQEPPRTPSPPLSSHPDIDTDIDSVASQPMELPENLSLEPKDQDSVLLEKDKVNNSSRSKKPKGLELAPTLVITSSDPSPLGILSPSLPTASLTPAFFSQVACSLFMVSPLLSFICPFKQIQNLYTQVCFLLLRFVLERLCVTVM
# In short: as §1
# ELK1 = biological target: T11, ELK1 (Homo sapiens, UniProt P19419 1-428)
# T11 sequence: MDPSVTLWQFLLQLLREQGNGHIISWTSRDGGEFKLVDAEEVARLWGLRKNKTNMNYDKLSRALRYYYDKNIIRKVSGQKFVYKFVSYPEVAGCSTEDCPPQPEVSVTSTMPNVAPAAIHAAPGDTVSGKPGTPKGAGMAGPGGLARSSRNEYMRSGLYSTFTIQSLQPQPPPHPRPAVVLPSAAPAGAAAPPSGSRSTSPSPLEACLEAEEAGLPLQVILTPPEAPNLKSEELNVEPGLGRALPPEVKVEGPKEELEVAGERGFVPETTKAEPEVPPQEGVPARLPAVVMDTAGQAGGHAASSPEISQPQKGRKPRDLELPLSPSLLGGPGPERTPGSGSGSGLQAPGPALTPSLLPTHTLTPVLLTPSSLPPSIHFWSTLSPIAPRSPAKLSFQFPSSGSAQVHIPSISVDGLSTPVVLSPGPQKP
# In short: as §1
# GABPA = biological target: T12, GABPA (Homo sapiens, UniProt Q06546 1-454)
# T12 sequence: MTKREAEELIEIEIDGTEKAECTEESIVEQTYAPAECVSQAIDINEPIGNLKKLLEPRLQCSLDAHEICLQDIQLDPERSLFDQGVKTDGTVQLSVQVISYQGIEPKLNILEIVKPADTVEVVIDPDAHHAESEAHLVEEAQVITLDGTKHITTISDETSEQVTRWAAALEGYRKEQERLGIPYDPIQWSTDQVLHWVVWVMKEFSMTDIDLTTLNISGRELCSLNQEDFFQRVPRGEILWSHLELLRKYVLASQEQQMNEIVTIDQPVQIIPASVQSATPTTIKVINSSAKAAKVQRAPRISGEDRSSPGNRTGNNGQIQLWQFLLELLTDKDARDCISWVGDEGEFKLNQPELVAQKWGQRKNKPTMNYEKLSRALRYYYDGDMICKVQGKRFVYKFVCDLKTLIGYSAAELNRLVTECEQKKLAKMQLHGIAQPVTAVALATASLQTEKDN
# In short: as §1
# SPIB = SPIB (Homo sapiens, UniProt Q01892 1-262)
# SPIB, sequence (Q01892 whole entry): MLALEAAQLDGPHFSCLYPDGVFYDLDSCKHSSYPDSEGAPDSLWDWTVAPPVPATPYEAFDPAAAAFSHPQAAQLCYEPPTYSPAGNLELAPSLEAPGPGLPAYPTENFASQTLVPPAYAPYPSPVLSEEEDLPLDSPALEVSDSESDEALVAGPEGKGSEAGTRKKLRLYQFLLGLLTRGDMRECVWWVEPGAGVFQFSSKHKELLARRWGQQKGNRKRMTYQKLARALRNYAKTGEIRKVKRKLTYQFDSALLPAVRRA
# In short: as §1
# ETV6 = ETV6 (Homo sapiens, UniProt P41212 1-452)
# ETV6, sequence (P41212 whole entry): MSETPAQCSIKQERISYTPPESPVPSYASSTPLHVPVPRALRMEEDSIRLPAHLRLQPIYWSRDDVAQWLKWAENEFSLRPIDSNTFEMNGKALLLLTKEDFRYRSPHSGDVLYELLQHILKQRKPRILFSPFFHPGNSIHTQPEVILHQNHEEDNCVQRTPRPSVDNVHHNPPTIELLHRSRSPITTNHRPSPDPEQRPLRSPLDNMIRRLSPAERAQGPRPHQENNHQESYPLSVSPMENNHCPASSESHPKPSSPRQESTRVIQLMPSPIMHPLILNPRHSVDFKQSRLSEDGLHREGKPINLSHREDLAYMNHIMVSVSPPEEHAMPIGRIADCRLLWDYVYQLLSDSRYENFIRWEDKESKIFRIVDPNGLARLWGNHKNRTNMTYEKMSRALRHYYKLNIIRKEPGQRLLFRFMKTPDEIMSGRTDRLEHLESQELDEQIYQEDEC
# In short: as §1
sequence,measurement,setting,value
ACTCGG,binding signal,FLI1,"1.07 fold enrichment (6-mer frequency, TF over GST control)"
same,binding signal,ELF1,"1.07 fold enrichment (6-mer frequency, TF over GST control)"
same,binding signal,EHF,"1.04 fold enrichment (6-mer frequency, TF over GST control)"
same,binding signal,ELK3,"1.06 fold enrichment (6-mer frequency, TF over GST control)"
same,binding signal,SPIC,"1.08 fold enrichment (6-mer frequency, TF over GST control)"
same,binding signal,ELF4,"1.02 fold enrichment (6-mer frequency, TF over GST control)"
same,binding signal,ETV2,"1.03 fold enrichment (6-mer frequency, TF over GST control)"
same,binding signal,ELF3,"1.03 fold enrichment (6-mer frequency, TF over GST control)"
same,binding signal,ETV1,"1.03 fold enrichment (6-mer frequency, TF over GST control)"
same,binding signal,ERF,"1.04 fold enrichment (6-mer frequency, TF over GST control)"
same,binding signal,ETV7,"1.06 fold enrichment (6-mer frequency, TF over GST control)"
same,binding signal,ETV3,"1.04 fold enrichment (6-mer frequency, TF over GST control)"
GCCTGT,binding signal,FLI1,"1.02 fold enrichment (6-mer frequency, TF over GST control)"
same,binding signal,ELK3,"1.03 fold enrichment (6-mer frequency, TF over GST control)"
same,binding signal,ELK4,"1.05 fold enrichment (6-mer frequency, TF over GST control)"
same,binding signal,ETV3,"1.04 fold enrichment (6-mer frequency, TF over GST control)"
GGTCTG,binding signal,FLI1,"1.03 fold enrichment (6-mer frequency, TF over GST control)"
same,binding signal,ELK1,"1.11 fold enrichment (6-mer frequency, TF over GST control)"
same,binding signal,GABPA,"1.02 fold enrichment (6-mer frequency, TF over GST control)"
same,binding signal,SPIB,"1 fold enrichment (6-mer frequency, TF over GST control)"
same,binding signal,ELK3,"1.03 fold enrichment (6-mer frequency, TF over GST control)"
same,binding signal,ELK4,"1.07 fold enrichment (6-mer frequency, TF over GST control)"
same,binding signal,ETV2,"1.07 fold enrichment (6-mer frequency, TF over GST control)"
same,binding signal,ETV1,"1.07 fold enrichment (6-mer frequency, TF over GST control)"
same,binding signal,ERF,"1.09 fold enrichment (6-mer frequency, TF over GST control)"
same,binding signal,ETV6,"1.02 fold enrichment (6-mer frequency, TF over GST control)"
